Shown are actives, neighbours in structure and some others; about 2.1% of the full set was active somewhere.
PAX8 inh HTS: inhibitors of PAX8-driven TPO luciferase reporter, primary screen, RMG-I cells, single concentration | SteadyGlo, 24 h | inhibition, % at 12.6 µM | 360,000 tested, 1.2% active | AID 652154, 2013;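 active means mean replicate inhibition at least 60% with every replicate also reaching 60%; inconclusive means only one of the two criteria is met; inactive means mean below 60% and not all replicates reaching 60%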;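 further: luciferase light reporting Pax8 driven TPO promoter activity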
MITF TRPM1 inh: inhibitors of MITF-dependent TRPM1 promoter reporter, primary screen, cell-based, SK-MEL-5, single point, luciferase; SK-MEL-5 TRPM1 promoter luciferase, 24 h; 330,000 tested, 0.83% active; inhibition, % at 12.5 µM;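 active means mean inhibition across replicates of 60% or more, whatever share of single replicates reaches that level; inconclusive means some that reach 60%, reason not given; inactive means mean inhibition across replicates below 60%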
LMP1 NFkB inh: EBV LMP1-driven NF-kappaB luciferase reporter inhibitors, primary screen, cell-based, luminescence, single point; inhibition, % at 12.5 µM; 350,000 tested, 0.69% active; AID 504558, 2011; LMP1-induced NF-kappaB luciferase reporter cells; in the data active means inhibition above about 41%; inconclusive means no clear call, values can overlap the other calls
aSyn 5UTR inh: MLPCN primary screen, SNCA 5' untranslated region; alpha-synuclein 5'UTR reporter, inhibitor activity; inhibition, % (tested at 7.5 µM); 300,000 tested, 0.82% active; in the data active means inhibition above about 60%; inconclusive means no clear call, values can overlap the other calls;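 further: H4 neuroglioblastoma cells stably carrying SNCA 5'UTR luciferase fusion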
Shn3 3UTR inh: reduction of Shn3 3'UTR firefly luciferase signal, primary screen, Schnurri-3 inhibitor project, cell-based, Clone20 osteoblasts, set 2; inhibition, % at 12.5 µM; 360,000 tested, 0.52% active; Clone20 osteoblast Shn3 3'UTR firefly luciferase, 24 h;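 active means mean inhibition of at least 75% with every replicate also reaching 75%; inconclusive means mean inhibition at least 75% but some replicate below; inactive means mean inhibition below 75%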
Of the large screens only hits and unclear results are named; the others gave an inactive call.

COc1ccc(CCNCc2cccn2C)cc1	LMP1 NFkB inh 69
CC(=O)OC(C)(C)/C=C/C(=O)[C@](C)(O)[C@H]1[C@H](O)C[C@@]2(C)[C@@H]3CC=C4[C@H](C[C@H](O)C(=O)C4(C)C)[C@]3(C)C(=O)C[C@]12C	MITF TRPM1 inh 88, LMP1 NFkB inh 51, Shn3 3UTR inh 98 (no result: PAX8 inh HTS, aSyn 5UTR inh)
CCOC(=O)c1c(-n2c(C)cc(/C=C3/C(=O)NC(=O)N(CC)C3=O)c2C)sc2c1CCCC2	none
CC1=CC2OC3CC4OC(=O)C=CC=CC(C(C)O)OCC(O)C(C)CC(=O)OCC2(CC1O)C4(C)C31CO1 (configuration not stated)	MITF TRPM1 inh 89.8, LMP1 NFkB inh 83.6, Shn3 3UTR inh 93.5 (no result: PAX8 inh HTS, aSyn 5UTR inh)
CC1OC(OC2CC(O)C3(CO)C4C(O)CC5(C)C(C6=CC(=O)OC6)CCC5(O)C4CCC3(O)C2)C(O)C(O)C1O (configuration not stated)	MITF TRPM1 inh 87, LMP1 NFkB inh 80 (no result: PAX8 inh HTS, aSyn 5UTR inh)
Cn1cccc1CNCCc1ccccc1	none (no result: PAX8 inh HTS, MITF TRPM1 inh, LMP1 NFkB inh, Shn3 3UTR inh)
CCCCn1nnnc1C(CCc1ccccc1)N1CCC(n2c(=O)[nH]c3ccccc32)CC1 (configuration not stated)	PAX8 inh HTS 81.4 (no result: MITF TRPM1 inh, LMP1 NFkB inh, aSyn 5UTR inh)
C[C@@H]1O[C@@H](O[C@H]2C[C@@H](O)[C@]3(CO)[C@H]4[C@H](O)C[C@]5(C)[C@@H](C6COC(=O)C6)CC[C@]5(O)[C@@H]4CC[C@]3(O)C2)[C@H](O)[C@H](O)[C@H]1O (some centres not stated)	PAX8 inh HTS 105, MITF TRPM1 inh 68, LMP1 NFkB inh 55, aSyn 5UTR inh 115
Nc1cc(Cl)cc(C(=O)O)c1Cl	none (no result: PAX8 inh HTS, aSyn 5UTR inh)
CC[n+]1c(-c2ccccc2)c2cc(N)ccc2c2ccc(N)cc21	PAX8 inh HTS 110 (no result: MITF TRPM1 inh, aSyn 5UTR inh)
COc1ccc(C#Cc2ccc([C@H]3[C@H]4CN(C(=O)Cc5ccncc5)CCCCN4[C@H]3CO)cc2)cc1	none (no result: MITF TRPM1 inh, LMP1 NFkB inh, aSyn 5UTR inh, Shn3 3UTR inh)
Cc1cc(C)n(-c2ccc(NN=C(C#N)C#N)cc2)n1	LMP1 NFkB inh 57
CSc1nc(Cl)c(Br)c(N2CC2)n1	none (no result: aSyn 5UTR inh)
Oc1cc(Cl)ccc1Oc1ccc(Cl)cc1Cl	none (no result: PAX8 inh HTS)
Fc1ccc(C[n+]2c(-c3ccccc3)cc(-c3ccccc3)cc2-c2ccccc2)cc1	PAX8 inh HTS 88.6 (no result: MITF TRPM1 inh, LMP1 NFkB inh, Shn3 3UTR inh)
CCOc1ccc(N=Cc2c(O)n(-c3ccc(C)c(C)c3)c(=O)[nH]c2=O)cc1	none (no result: MITF TRPM1 inh, LMP1 NFkB inh)
CC(=O)OC(C)(C)/C=C/C(=O)C(C)(O)C1[C@H](O)C[C@@]2(C)C3CC=C4C(CC[C@@H](O)C4(C)C)[C@]3(CO)C(=O)C[C@]12C (some centres not stated)	PAX8 inh HTS 112, MITF TRPM1 inh 85, aSyn 5UTR inh 86
COc1ccc(OC(=O)N(C)C[C@@H]2OCc3ccccc3-c3c(n(C)c4ccccc34)C(=O)N([C@H](C)CO)C[C@H]2C)cc1	none (no result: MITF TRPM1 inh, LMP1 NFkB inh, aSyn 5UTR inh, Shn3 3UTR inh)
CC(=O)N1N=C(c2cccnc2)OC1c1ccccc1Cl (configuration not stated)	none
N#CCCn1cc(C(=O)Nc2ccccc2Br)c(-c2ccc3c(c2)OCCO3)n1	none
O=C(NCc1ccc(C(=O)N2CCC3(CC2)OCCO3)cc1)c1ccc2c(c1)OCO2	none (no result: PAX8 inh HTS)
CCOC(=O)c1c(-n2c(C)cc(C=C3C(=O)NC(=S)NC3=O)c2C)sc2c1CCCC2	MITF TRPM1 inh 64 (no result: PAX8 inh HTS)
Clc1ccc(C[n+]2c(-c3ccccc3)cc(-c3ccccc3)cc2-c2ccccc2)cc1	PAX8 inh HTS 97.3, MITF TRPM1 inh 92.2, LMP1 NFkB inh inconclusive
CS(=O)(=O)N1Cc2cc(Br)ccc2-n2nncc2C1	none (no result: MITF TRPM1 inh, LMP1 NFkB inh, aSyn 5UTR inh, Shn3 3UTR inh)
CCCCNC(=O)CN1C(=O)CN=C(c2ccccc2)c2ccccc21	none
COC(=O)C1=C(c2ccc(OC(F)(F)F)cc2)C[C@@H]2CC[C@H]1N2C(=O)NCCc1ccccc1	none (no result: aSyn 5UTR inh)
N#Cc1ccc(Cn2cc(C=O)c3ccccc32)cc1	none
O=Cc1cn(Cc2cccc([N+](=O)[O-])c2)c2ccccc12	LMP1 NFkB inh 89, aSyn 5UTR inh 94
Cc1cc(C(=O)Nc2ccc3c(c2)OCCO3)nn1C(C)(C)C	LMP1 NFkB inh inconclusive
C[CH2][Hg][S]c1ccccc1C(=O)O	PAX8 inh HTS 109.5, MITF TRPM1 inh 95.1, Shn3 3UTR inh 98.3 (no result: aSyn 5UTR inh)
CC(C)C1CN1CC(O)Cn1ccnc1[N+](=O)[O-] (configuration not stated)	none (no result: PAX8 inh HTS, MITF TRPM1 inh, LMP1 NFkB inh, aSyn 5UTR inh)
C[N+](C)(C)CC1CCCc2ccccc2C1=O (configuration not stated)	none (no result: aSyn 5UTR inh)
N#CCCn1cc(C(=O)Nc2ccccc2Cl)c(-c2ccc([N+](=O)[O-])cc2)n1	none
C/C=C1\CN2[C@H]3C[C@@]45c6ccccc6N(C)[C@H]4[C@@H]2CC1C3[C@H]5O (some centres not stated)	none (no result: PAX8 inh HTS)
CC[C@H]1CN2CCC1C[C@H]2[C@H](O)c1ccnc2ccc(OC)cc12 (some centres not stated)	LMP1 NFkB inh 69.0 (no result: aSyn 5UTR inh)
C[C@@H]1C[C@H]2OC(=O)C3(CO3)[C@H]2[C@H](O)[C@]2(C)C(=O)C3OC3[C@@H]12 (some centres not stated)	none (no result: PAX8 inh HTS, MITF TRPM1 inh, LMP1 NFkB inh, Shn3 3UTR inh)
COc1cc2c(cc1O)C[C@H]1NCCc3cc4c(c-2c31)OCO4	PAX8 inh HTS 85.6
Cc1cccc(Cn2cc(C=O)c3ccccc32)c1	LMP1 NFkB inh 51, aSyn 5UTR inh 68
O=C(c1ccc(Cl)cc1)C1CCCN(Cc2cccc3cccnc23)C1 (configuration not stated)	none
CC1=CC2/C=C(\C)CCC(O)C(O)/C=C/C(=O)C23C(=O)NC(CC(C)C)C3C1C (configuration not stated)	MITF TRPM1 inh 97, Shn3 3UTR inh 99 (no result: PAX8 inh HTS)
CC1(C)CN=C(Nc2nc3ccccc3s2)S1	none (no result: PAX8 inh HTS)
Cc1c(C(=O)c2cccc3ccccc23)c2cccc3c2n1[C@H](CN1CCOCC1)CO3	PAX8 inh HTS 100.7
CC(=O)OC1(Cc2ccccc2)CN2CCC1c1ccccc12 (configuration not stated)	none (no result: PAX8 inh HTS)
CC(C)N(Cc1ccco1)/N=C/c1c(O)n(Cc2ccccc2)c(=O)[nH]c1=O	none
CCCCCCCSc1cc(OC)c(CCNC)cc1OC	MITF TRPM1 inh 102, aSyn 5UTR inh 121, Shn3 3UTR inh 94 (no result: PAX8 inh HTS)
CCc1nc2ccccc2c(=O)n1-c1ccc2ccccc2c1	none
O=c1[nH]c2ccccc2n1C1CCN(C(CCc2ccccc2)c2nnnn2-c2ccc3c(c2)OCCO3)CC1 (configuration not stated)	PAX8 inh HTS 106.4 (no result: MITF TRPM1 inh, LMP1 NFkB inh, aSyn 5UTR inh)
O=C1OCc2cc(N=Nc3c(O)[nH]c(=O)[nH]c3=O)ccc21	none
CCC(c1nnnn1Cc1ccccc1)N1CCC(n2c(=O)[nH]c3ccccc32)CC1 (configuration not stated)	PAX8 inh HTS 88.3 (no result: MITF TRPM1 inh, LMP1 NFkB inh, aSyn 5UTR inh)

Compound activity (PubChem BioAssay)
